In paper PMC5540273 (PLoS ONE, 2017):

What was measured:
Conditions in all cases: concentration: 1 μM, replicates: in singlicate; n = 1
[1] = system: T1, MEK1
T1 construct: gene MAP2K1

[2] = system: T2, MEK2
T2 construct: gene MAP2K2

[3] = system: T3, MEK3
T3 construct: gene MAP2K3

[4] = system: T4, MEK4
T4 construct: gene MAP2K4

[5] = system: T5, MEK5
T5 construct: gene MAP2K5

[6] = system: T6, MEK6
T6 construct: gene MAP2K6

[7] = system: MELK
[8] = system: MERTK
[9] = system: MET
[10] = system: T7, MINK
T7 construct: gene MINK1
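Note: KINOMEscan kinase panel screen.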

SMILES | %Inh [1] [%] | %Inh [2] [%] | %Inh [3] [%] | %Inh [4] [%] | %Inh [5] [%] | %Inh [6] [%] | %Inh [7] [%] | %Inh [8] [%] | %Inh [9] [%] | %Inh [10] [%]
CN1c2ccc(NCc3ccc(F)cc3)cc2-c2c(cnn2C)S1(=O)=O | 7 | 27 | 13 | 0 | 17 | 0 | 0 | 0 | 3 | 26
COc1ccc(Nc2nccc(N3CCC(NC(=O)Nc4cccc(C(C)=O)c4)C3)n2)cc1 (stereo not drawn) [GSK1379731] | 0 | 0 | 0 | 40 | 36 | 0 | 0 | 35 | 0 | 0
CNc1ncnc2[nH]ncc12 [SKF-18355] | 13 | 40 | 31 | 18 | 55 | 10 | 0 | 0 | 0 | 18
c1ccc(-c2n[nH]cc2-c2ccnc3ccccc23)nc1 [GW271431] | 0 | 0 | 0 | 32 | 30 | 0 | 10 | 34 | 0 | 54
O=C1Cc2cc(Nc3nc(NCc4cccc(S(=O)(=O)C(F)(F)F)c4)ncc3C(F)(F)F)ccc2N1 | 0 | 0 | 15 | 30 | 0 | 14 | 0 | 0 | 0 | 0
COc1ccc(COc2cc(-n3cnc4ccccc43)sc2C(N)=O)cc1 [GSK1024304] | 0 | 0 | 0 | 14 | 32 | 0 | 0 | 1 | 0 | 24
CCCCCc1nc2c(N)ncnc2n1CCCCC [SKF-97255] | 15 | 28 | 34 | 18 | 32 | 15 | 0 | 17 | 0 | 0
Cc1nnc(-c2ccc3occ(-c4ccc(C(C)O)cc4)c3c2)o1 (stereo not drawn) | 10 | 24 | 11 | 15 | 8 | 8 | 12 | 3 | 5 | 0
Fc1ccc(-c2nn3c(OCC(F)(F)F)cccc3c2-c2ccncc2)cc1 [GW514784] | 0 | 0 | 0 | 0 | 20 | 1 | 3 | 0 | 0 | 35
Cc1nnc(-c2ccc3ncc(-c4ccc(S(C)=O)cc4)n3c2)o1 (stereo not drawn) | 9 | 9 | 6 | 24 | 42 | 0 | 4 | 0 | 15 | 0
O=C(Nc1cccc(-c2nn3ncccc3c2-c2ccnc(Nc3cccc(C(F)(F)F)c3)n2)c1)c1c(F)cccc1F [GSK299495] | 48 | 54 | 0 | 29 | 97.6 | 7 | 0 | 51 | 0 | 0
COc1cc2c(cc1OC[C@@H](O)CO)ncc1c3ccc(C#N)cc3[nH]c21 | 45 | 42 | 0 | 0 | 99.9 | 0 | 31 | 0 | 0 | 91.9
NS(=O)(=O)c1cccc(-c2ccc3ncc(N4CCOCC4)nc3c2)c1 [GSK1535721] | 11 | 0 | 0 | 23 | 16 | 4 | 17 | 9 | 0 | 27
Cn1ccc2ncnc(Oc3ccc(NC(=O)Nc4ccncc4)c(Cl)c3)c21 | 40 | 32 | 0 | 0 | 4 | 0 | 0 | 0 | 0 | 0
Cc1c(Cn2c(C)nn3c(=O)cc(N4CCOC(C)C4)nc23)cccc1C(F)(F)F (stereo not drawn) [GSK2344444] | 0 | 0 | 0 | 17 | 49 | 0 | 0 | 10 | 0 | 0
Cc1nnc(-c2ccc(C)c(-c3ccc(C(=O)Nc4ccc(NS(C)(=O)=O)cc4)cc3)c2)o1 [GW702865] | 8 | 7 | 0 | 0 | 18 | 0 | 10 | 0 | 12 | 19
Cc1cccc(Cn2ccn3c(=O)cc(N4CCOCC4)nc23)c1 [GSK2297542] | 0 | 0 | 0 | 23 | 14 | 5 | 8 | 24 | 23 | 7

SMILES | %Inh [1] [%] | %Inh [2] [%] | %Inh [3] [%] | %Inh [4] [%] | %Inh [5] [%] | %Inh [6] [%] | %Inh [7] [%] | %Inh [8] [%] | %Inh [9] [%] | %Inh [10] [%]
Fc1ccc(-c2ncn(CCCN3CCOCC3)c2-c2cccnc2)cc1 [SB-211743] | 27 | 44 | 26 | 15 | 15 | 0 | 0 | 4 | 0 | 16
C[C@@H](Oc1cc(-n2cnc3ccc(NC(=O)NC(C)(C)C)cc32)sc1C(N)=O)c1ccccc1Cl [GSK346294] | 0 | 0 | 0 | 14 | 18 | 0 | 21 | 8 | 0 | 4
COc1ccc(Nc2ncc(C#N)c(Nc3ccccc3C(N)=O)n2)cc1N1CCN(C)CC1.Cl [GSK1558669] | 85 | 92.6 | 89 | 92.5 | 100 | 79 | 100 | 100 | 92 | 98.7
Cl.Oc1cccc(Nc2ccnc3cc(-c4ccncc4)ccc23)c1 [GW494601] | 33 | 100 | 0 | 18 | 99.8 | 0 | 0 | 46 | 0 | 79
O=C(NCCCN1CCOCC1)c1cccc(Nc2nccc(Nc3ccc(Oc4ccccc4)cc3)n2)c1 [GW663929] | 71 | 77 | 7 | 21 | 100 | 11 | 10 | 0 | 0 | 18
CCc1ccnc(/C=C/c2n[nH]c3cc(Sc4ccccc4C(=O)NC)ccc23)c1 | 0 | 10 | 0 | 0 | 62 | 9 | 6 | 0 | 0 | 34
O=C(c1ccc(-c2cc(-c3c[nH]nc3-c3ccccn3)ccn2)cc1)N1CCOCC1 [GW812171] | 31 | 46 | 38 | 14 | 42 | 14 | 0 | 12 | 0 | 40
Cc1c2ccc(N(C)c3ccnc(Nc4cccc(S(N)(=O)=O)c4)n3)cc2nn1Cc1ccccc1.Cl.Cl [GW787226] | 12 | 34 | 29 | 75 | 98.4 | 23 | 16 | 70 | 60 | 54
O=C(NCCNc1ccnc(Nc2ccc(F)cc2)n1)Nc1ccccc1F [GSK1379880] | 0 | 0 | 0 | 26 | 30 | 0 | 0 | 7 | 0 | 0
CC(=O)Nc1ccc(COc2ccc(Nc3ccnc4cc(-c5ccccn5)ccc34)cc2)cc1.Cl [GW440148] | 51 | 70 | 0 | 0 | 99.5 | 18 | 5 | 11 | 5 | 11
COc1ccc(Nc2nccc(N3CCC(NC(=O)Nc4cc(C)ccc4C)C3)n2)cc1 (stereo not drawn) [GSK1379741] | 0 | 0 | 0 | 14 | 44 | 0 | 0 | 24 | 0 | 0
CN(C(=O)c1ccc(-c2cc(-c3c[nH]nc3-c3ccccn3)ccn2)cc1)C1CCOCC1 [GW810083] | 0 | 0 | 14 | 0 | 5 | 0 | 41 | 0 | 0 | 8
O=C(Nc1n[nH]c2cc(-c3cccc(F)c3)ccc12)C1CC1 [SB-735464] | 8 | 10 | 8 | 4 | 31 | 0 | 0 | 23 | 0 | 61
Cl.Nc1ncnc2occ(-c3ccc(NC(=O)Nc4cc(C(F)(F)F)ccc4F)cc3)c12 [SB-707548] | 15 | 57 | 0 | 23 | 91.4 | 10 | 33 | 98.3 | 17 | 62
COc1cc2ncn(-c3cc(OCc4sccc4Cl)c(C(N)=O)s3)c2cc1OC [GSK448459] | 0 | 0 | 0 | 15 | 99.8 | 0 | 0 | 23 | 8 | 50
CSc1ccc(-c2cc3ncnc(SCC(=O)O)c3s2)cc1 | 0 | 0 | 2 | 0 | 1 | 0 | 10 | 0 | 3 | 8
